Results as given in PubChem BioAssay (Tox21).
Inconclusive results are not listed. Where a call stands in place of a potency, no number is given. Activity calls are given as the source filed them. Unless noted, calls follow the shape of the dose curve; as a rule, active = well fitted cell-killing curve with a large enough effect in the repeat runs; inconclusive = weak or mixed curves, or effect the other way; inactive = no such curve, though single readings can be large or run the other way. Where a SMILES comes first, the peptide text is derived from it. [ ]: non-standard residue; d: D form. pGlu = O=C1CC[C@@H](C(=O)O)N1

Biological target: Progesterone receptor (Homo sapiens) (UniProt P06401)
Sequence (P06401 whole entry, looked up): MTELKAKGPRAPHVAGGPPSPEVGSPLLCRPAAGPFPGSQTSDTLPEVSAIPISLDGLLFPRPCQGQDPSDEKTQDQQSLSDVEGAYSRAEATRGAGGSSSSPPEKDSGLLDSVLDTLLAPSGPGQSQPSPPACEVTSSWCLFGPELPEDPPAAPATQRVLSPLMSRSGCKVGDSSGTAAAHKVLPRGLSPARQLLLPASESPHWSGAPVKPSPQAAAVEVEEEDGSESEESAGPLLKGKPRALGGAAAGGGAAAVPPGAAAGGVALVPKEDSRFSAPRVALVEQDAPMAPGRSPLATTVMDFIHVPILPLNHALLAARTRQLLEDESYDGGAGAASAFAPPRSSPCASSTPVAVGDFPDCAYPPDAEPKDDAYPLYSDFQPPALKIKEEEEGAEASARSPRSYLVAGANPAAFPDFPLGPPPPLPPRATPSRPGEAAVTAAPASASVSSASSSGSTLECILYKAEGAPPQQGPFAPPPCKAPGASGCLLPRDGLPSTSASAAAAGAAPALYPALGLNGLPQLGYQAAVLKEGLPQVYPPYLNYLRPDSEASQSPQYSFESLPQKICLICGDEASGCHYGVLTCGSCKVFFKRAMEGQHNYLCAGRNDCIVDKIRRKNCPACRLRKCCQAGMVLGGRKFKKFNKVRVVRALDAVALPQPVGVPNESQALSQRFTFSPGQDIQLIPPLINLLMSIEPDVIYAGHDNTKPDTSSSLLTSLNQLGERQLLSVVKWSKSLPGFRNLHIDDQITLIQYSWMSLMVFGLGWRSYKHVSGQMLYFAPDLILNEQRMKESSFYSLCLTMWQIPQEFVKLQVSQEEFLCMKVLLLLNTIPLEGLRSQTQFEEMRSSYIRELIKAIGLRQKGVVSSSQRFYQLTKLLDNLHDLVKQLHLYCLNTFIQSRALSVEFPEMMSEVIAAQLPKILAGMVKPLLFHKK
Test: qHTS assay to identify small molecule agonists of the progesterone receptor (PR) signaling pathway (AID 1346784; calls by dose curve; also: nearly all actives have a fitted effect of over 30% in size)
Settings: PR-UAS-bla HEK293T, beta-lactamase FRET ratio, 16 h; series mostly up to 92.4 µM
How it was run: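 Seed PR-UAS-bla HEK 293T cells (2% charcoal-stripped FBS), incubate 6 hr at 37C; add compounds in DMSO, 16 hr at 37C; add LiveBLAzer B/G substrate, 2 hr RT; read fluorescence intensity.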

| SMILES | Potency |
| --- | --- |
| O=Cc1cccc(Br)c1 | inactive |
| CN1CCC(=C2c3ccccc3CCc3cccnc32)CC1 | inactive |
| CCCCc1ccc2c(n1)[C@@H](c1ccc(OC)cc1C[C@H](C)C(=O)O)[C@H](C(=O)O)[C@H]2c1ccc2c(c1)OCO2 | inactive |
| CC(=O)c1ccc2ccccc2c1 | inactive |
| CC(C)c1ccc2ncccc2c1 | inactive |
| c1ccc(Cc2ccccc2)cc1 | inactive |
| C=C(C)C(=O)OCC1CCCO1 (stereo not given) | inactive |
| CN(C)CCCN(C)CCCN(C)C | inactive |
| O=S(=O)(O)c1cc(O)c(O)c(S(=O)(=O)O)c1 | inactive |
| O=[N+]([O-])c1cncn1CCN1CCOCC1 | inactive |
| CCOC(=O)OC(C)OC1=C(C(=O)Nc2ccccn2)N(C)S(=O)(=O)c2ccccc21 (stereo not given) | inactive |
| CCC(C)(CCCC(C)C)OC(C)=O (stereo not given) | inactive |
| CC1(C)[C@@H]2CC[C@@]1(C)[C@H](O)C2 | inactive |
| CCN[C@H]1C[C@H](C)S(=O)(=O)c2sc(S(N)(=O)=O)cc21 | inactive |
| O=CN(CCO)CCO | inactive |

Biological target: Progesterone receptor (Homo sapiens) (UniProt P06401)
Test: qHTS assay to identify small molecule antagonists of the progesterone receptor (PR) signaling pathway (AID 1346795; active = well fitted inhibition curve with a large enough effect in the signal ratio in the repeat runs, not every such curve was filed as active; the % refers to the signal ratio)
Settings: PR-UAS-bla HEK293T, beta-lactamase FRET ratio, 16 h; series mostly up to 92.4 µM
How it was run: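 Screening used a GripTite HEK293T line with PR-responsive UAS-beta-lactamase. Cells were challenged with compound in the presence of 1 nM R5020 final for 16 hr at 37C; B/G FRET substrate, 2 hr room temperature, fluorescence.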

| SMILES | Potency |
| --- | --- |
| CC1(C)OC[C@@H](COC(=O)CCc2ccc(OC[C@@H](O)CNCCNC(=O)N3CCOCC3)cc2)O1 | inactive |
| CCC(C(=O)NC(=O)NC(C)=O)c1ccccc1 (stereo not given) | inactive |
| CC(C)(N)C#N | inactive |
| CN1C(C)(C)CC(O)CC1(C)C | inactive |
| [O-][n+]1cccc(CO)c1 | inactive |
| CCNC(=O)[C@@H]1CCCN1C(=O)[C@H](CCCN=C(N)N)NC(=O)[C@H](CC(C)C)NC(=O)CNC(=O)[C@H](Cc1ccc(O)cc1)NC(=O)[C@H](CO)NC(=O)[C@H](Cc1c[nH]c2ccccc12)NC(=O)[C@H](Cc1cnc[nH]1)NC(=O)[C@@H]1CCC(=O)N1 ([pGlu]HWSYGLRP-NHEt) | inactive |
| CC(C)CC(C)(N)C#N (stereo not given) | inactive |
| O=C(O)CCSCCC(=O)O | inactive |
| CC(COc1ccccc1)NN (stereo not given) | inactive |
| C=CC(=O)OCCCl | inactive |
| NS(=O)(=O)Cc1noc2ccccc12 | inactive |
| CC(=O)NC(=O)c1ccccc1O | inactive |
| OCCCCCO | inactive |
| O=C(CO)[C@@H](O)[C@H](O)[C@H](O)CO | inactive |
| C=CC(C)(CCC=C(C)C)OC(=O)CC (stereo not given) | inactive |
| CN(C)[C@@H]1C(=O)C(C(=O)NCN2CCCC2)=C(O)[C@@]2(O)C(=O)C3=C(O)c4c(O)cccc4[C@@](C)(O)C3C[C@@H]12 (stereo not given in full) | inactive |

| SMILES | Potency |
| --- | --- |
| Clc1cc(Cl)cc(Cl)c1 | inactive |
| O=C1CCCCCCCCCCCCCCO1 | inactive |
| CCCO[Si](OCCC)(OCCC)OCCC | inactive |
| C=COCC1CCC(COC=C)CC1 (stereo not given) | inactive |
| CN1CCC(=C2c3ccccc3CCc3cccnc32)CC1 | inactive |
| CC(=O)c1ccc2ccccc2c1 | inactive |
| c1ccc(Cc2ccccc2)cc1 | inactive |
| C=C(C)C(=O)OCC1CCCO1 (stereo not given) | inactive |
| O=S(=O)(O)c1cc(O)c(O)c(S(=O)(=O)O)c1 | inactive |
| O=[N+]([O-])c1cncn1CCN1CCOCC1 | inactive |
| CCOC(=O)OC(C)OC1=C(C(=O)Nc2ccccn2)N(C)S(=O)(=O)c2ccccc21 (stereo not given) | inactive |
| CCC(C)(CCCC(C)C)OC(C)=O (stereo not given) | inactive |
| CC1(C)[C@@H]2CC[C@@]1(C)[C@H](O)C2 | inactive |
| CCN[C@H]1C[C@H](C)S(=O)(=O)c2sc(S(N)(=O)=O)cc21 | inactive |
| O=CN(CCO)CCO | inactive |

Test system: not listed separately
Test: qHTS assay to identify small molecule antagonists of the progesterone receptor (PR) signaling pathway - cell viability counter screen (AID 1346798); also: nearly all actives have a fitted effect of over 50% in size
Settings: PR-UAS-bla HEK293T viability, CellTiter-Glo luminescence, 16 h; series mostly up to 92.4 µM
How it was run: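 Measures cytotoxicity in parallel with the PR antagonist reporter read: HEK293T PR-UAS-bla cells get compound and R5020 for 16 hr, and remaining viable cells are quantified by CellTiter-Glo luminescence.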

| SMILES | Potency |
| --- | --- |
| CC1(C)OC[C@@H](COC(=O)CCc2ccc(OC[C@@H](O)CNCCNC(=O)N3CCOCC3)cc2)O1 | inactive |
| CCC(C(=O)NC(=O)NC(C)=O)c1ccccc1 (stereo not given) | inactive |
| CC(C)(N)C#N | inactive |
| CN1C(C)(C)CC(O)CC1(C)C | inactive |
| O=C(c1ccccc1)C1(O)CCCCC1 | inactive |
| [O-][n+]1cccc(CO)c1 | inactive |
| CCNC(=O)[C@@H]1CCCN1C(=O)[C@H](CCCN=C(N)N)NC(=O)[C@H](CC(C)C)NC(=O)CNC(=O)[C@H](Cc1ccc(O)cc1)NC(=O)[C@H](CO)NC(=O)[C@H](Cc1c[nH]c2ccccc12)NC(=O)[C@H](Cc1cnc[nH]1)NC(=O)[C@@H]1CCC(=O)N1 ([pGlu]HWSYGLRP-NHEt) | inactive |
| O=C(O)CCSCCC(=O)O | inactive |
| CC(COc1ccccc1)NN (stereo not given) | inactive |
| C=CC(=O)OCCCl | inactive |
| NS(=O)(=O)Cc1noc2ccccc12 | inactive |
| CCNS(=O)(=O)c1ccc(C)cc1 | inactive |
| CC(=O)NC(=O)c1ccccc1O | inactive |
| O=C(CO)[C@@H](O)[C@H](O)[C@H](O)CO | inactive |
| C=CC(C)(CCC=C(C)C)OC(=O)CC (stereo not given) | inactive |
| CN(C)[C@@H]1C(=O)C(C(=O)NCN2CCCC2)=C(O)[C@@]2(O)C(=O)C3=C(O)c4c(O)cccc4[C@@](C)(O)C3C[C@@H]12 (stereo not given in full) | inactive |
| Clc1cc(Cl)cc(Cl)c1 | inactive |

| SMILES | Potency |
| --- | --- |
| O=C1CCCCCCCCCCCCCCO1 | inactive |
| CCCO[Si](OCCC)(OCCC)OCCC | inactive |
| C=COCC1CCC(COC=C)CC1 (stereo not given) | inactive |
| O=Cc1cccc(Br)c1 | inactive |
| C[N+](C)(CCOc1ccccc1)Cc1cccs1 | inactive |
| CN1CCC(=C2c3ccccc3CCc3cccnc32)CC1 | inactive |
| CC(=O)c1ccc2ccccc2c1 | inactive |
| CC(C)c1ccc2ncccc2c1 | inactive |
| c1ccc(Cc2ccccc2)cc1 | inactive |
| C=C(C)C(=O)OCC1CCCO1 (stereo not given) | inactive |
| O=S(=O)(O)c1cc(O)c(O)c(S(=O)(=O)O)c1 | inactive |
| O=[N+]([O-])c1cncn1CCN1CCOCC1 | inactive |
| CCOC(=O)OC(C)OC1=C(C(=O)Nc2ccccn2)N(C)S(=O)(=O)c2ccccc21 (stereo not given) | inactive |
| CCC(C)(CCCC(C)C)OC(C)=O (stereo not given) | inactive |
| CC1(C)[C@@H]2CC[C@@]1(C)[C@H](O)C2 | inactive |
| CCN[C@H]1C[C@H](C)S(=O)(=O)c2sc(S(N)(=O)=O)cc21 | inactive |
| O=CN(CCO)CCO | inactive |
